According to PubChem BioAssay:
Calls of active or inactive are those of the source. How the calls were made is not given here.

target: Pantothenate synthetase (Mycobacterium tuberculosis (strain ATCC 25618 / H37Rv)) (UniProt P9WIL5); assay: Coupled enzyme confirmation of inhibitors against recombinant Mtb PanC (AID 375); settings: coupled enzyme assay; at 10 µM, active compounds read high;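 further: 0% = full reaction with vehicle and 100% = no enzyme background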
Sequence (P9WIL5 whole entry, looked up): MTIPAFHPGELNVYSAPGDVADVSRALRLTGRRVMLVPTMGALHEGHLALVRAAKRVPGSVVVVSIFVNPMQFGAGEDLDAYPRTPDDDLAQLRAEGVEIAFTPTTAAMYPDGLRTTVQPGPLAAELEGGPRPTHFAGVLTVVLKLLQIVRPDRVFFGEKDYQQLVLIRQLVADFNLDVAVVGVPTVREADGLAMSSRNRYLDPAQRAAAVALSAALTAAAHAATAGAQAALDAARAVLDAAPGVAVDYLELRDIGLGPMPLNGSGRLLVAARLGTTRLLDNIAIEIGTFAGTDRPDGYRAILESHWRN

Q: With CCOC(=O)c1cnc2c(OC)cccc2c1N1CCN(c2ccc(OC)cc2)CC1 as the molecule, how does the inhibition read?
A: 0% (inactive)

Q: How did the inhibition turn out when O=C(CSC1=NC(=O)C(Cc2ccccc2)C(=O)N1)NC1CCCCC1 (stereo not given) was run?
A: 0% (inactive)

Q: With CCCCN(CCCNC(=O)C1CCN(S(=O)(=O)CC)CC1)c1ccccc1 as the molecule, how does the inhibition read?
A: 0% (inactive)

Q: With O=C(O)c1cc(Cl)c(Cl)cc1C(=O)N1CCCC1 as the molecule, how does the inhibition read?
A: 1% (inactive)

Q: Which inhibition does the source give for Cc1ccc(-c2oc3ccccc3c(=O)c2O)cc1 here?
A: 0% (inactive)

Q: Clc1cccc(N2CCN(Cc3nc(-c4ccccc4)no3)CC2)c1 was tested. Which inhibition did it give?
A: 0% (inactive)

Q: CCCc1cc(C(=O)Nc2ccc(C(C)=O)cc2)no1 was tested. Which inhibition did it give?
A: 0% (inactive)

Q: How did the inhibition turn out when Cc1noc(C)c1CSc1nc2cc(S(=O)(=O)N3CCOCC3)ccc2o1 was run?
A: 0% (inactive)

Q: Which inhibition does the source give for O=C(NCC(=O)N(c1ccc2c(c1)OCCO2)C(C(=O)NC1CCCC1)c1ccco1)c1ccco1 (stereo not given) here?
A: 6% (inactive)

Q: C=CCSc1nc(N)c(C(=O)Nc2ccccc2C)cc1C(N)=O was tested. Which inhibition did it give?
A: 0% (inactive)

Q: With CCN(CC)c1ccc2cc(NC(=O)CCC(=O)O)c(=O)oc2c1 as the molecule, how does the inhibition read?
A: 0% (inactive)

Q: For COc1ccc(-n2cnnc2SCCC#N)cc1, which inhibition is on record?
A: 0% (inactive)

Q: How did the inhibition turn out when Cc1[nH]c(=O)[nH]c(=O)c1S(=O)(=O)N1CCN(c2cccc(Cl)c2)CC1 was run?
A: 1% (inactive)

Q: With COc1ccc(CNC(=O)Cn2nc(C(F)(F)F)c3c2CCC3)cc1 as the molecule, how does the inhibition read?
A: 3% (inactive)

Q: With COc1ccccc1-n1nnnc1SCc1ccccc1 as the molecule, how does the inhibition read?
A: 3% (inactive)

Q: For COC(=O)c1cc(=O)nc2sc(-c3cccs3)nn12, which inhibition is on record?
A: 8% (inactive)

Q: Which inhibition does the source give for Cc1ccccc1-c1nc(CS(=O)(=O)CC(=O)NCc2ccccc2)c(C)o1 here?
A: 0% (inactive)

Q: Which inhibition does the source give for CC1Oc2ccccc2N(CC(=O)N(Cc2ccccc2)Cc2ccccn2)C1=O (stereo not given) here?
A: 4% (inactive)

Q: COc1cccc(NC(=O)CSc2nnc(-c3cccs3)n2C)c1 was tested. Which inhibition did it give?
A: 0% (inactive)

Q: With CCOC(=O)CSc1nc(C)c(C(=O)OCC)s1 as the molecule, how does the inhibition read?
A: 0% (inactive)

Q: With COC(=O)C1=C(CSCc2ccco2)NC(=O)NC1c1cc(C)ccc1C (stereo not given) as the molecule, how does the inhibition read?
A: 3% (inactive)

Q: O=C(Nc1cccc(O)c1)c1ccccc1 was tested. Which inhibition did it give?
A: 0% (inactive)

Q: How did the inhibition turn out when C=CCSC1=C(C#N)C(c2ccccc2Cl)CC(=O)N1 (stereo not given) was run?
A: 0% (inactive)

Q: How did the inhibition turn out when CCOc1cc(CN2CCN(C(=O)c3ccco3)CC2)ccc1OC was run?
A: 9% (inactive)

Q: Which inhibition does the source give for Cc1nc2ccccc2c(=O)n1NC(=O)c1c(O)c2c(n(CC(C)C)c1=O)CCCC2 here?
A: 0% (inactive)

Q: How did the inhibition turn out when O=C(O)c1cc2c([nH]c1=O)CCCC2 was run?
A: 8% (inactive)

Q: For CCOC(=O)c1ccc(S(=O)(=O)NC2CCCCCCC2)n1C, which inhibition is on record?
A: 0% (inactive)

Q: Which inhibition does the source give for [O-][n+]1c2ccc3nonc3c2nn1-c1ccccc1Cl here?
A: 0% (inactive)

Q: Which inhibition does the source give for COc1ccc(OC)c(NC(=O)CSc2ncccc2C(=O)O)c1 here?
A: 0% (inactive)

Q: Cn1c(C(=O)NCC2CCCO2)cc2c(=O)n(C)c3ccccc3c21 (stereo not given) was tested. Which inhibition did it give?
A: 0% (inactive)

Q: Cn1c(-c2ccccc2)cc(=O)c2ccccc21 was tested. Which inhibition did it give?
A: 0% (inactive)

Q: Which inhibition does the source give for Nc1ccc(S(=O)(=O)c2cccc(N)c2)cc1 here?
A: 8% (inactive)

Q: Which inhibition does the source give for COCCCNC(=O)c1ccc(CS(=O)(=O)c2ccc(OC)cc2)o1 here?
A: 9% (inactive)

Q: With COc1cccc(-c2cc(C(=O)Nc3cc(OC)c(OC)c(OC)c3)no2)c1 as the molecule, how does the inhibition read?
A: 0% (inactive)

Q: For COC(=O)[C@H](C)NC(=O)NCc1ccc(F)cc1, which inhibition is on record?
A: 1% (inactive)

Q: For CC(NC(=O)c1noc2c1CCCCC2)c1ccccc1 (stereo not given), which inhibition is on record?
A: 0% (inactive)

Q: With COc1ccc(-n2c(COc3cccc(C)c3)nnc2SCC(=O)NCc2ccco2)cc1 as the molecule, how does the inhibition read?
A: 5% (inactive)

Q: For CCN(CC)CCOC(=O)C1(c2ccc(OC)c(OC)c2)CCCC1, which inhibition is on record?
A: 12% (inactive)

Q: For Cc1cnc(C(=O)Nc2ccccc2-n2cccc2)cn1, which inhibition is on record?
A: 3% (inactive)

Q: CC(=O)N1CCC2(CC1)CC(=O)c1cc(OCC(=O)NCc3ccco3)ccc1O2 was tested. Which inhibition did it give?
A: 3% (inactive)
